Screening results: PubChem, Broad Institute
NSD2 inh = NSD2 (human) methyltransferase inhibition; O96028; NSD2 peptide methylation, AlphaScreen, 120 min; inhibition, % at 12.5 µM; 0.54% of 310,000 active; AID 743445; in the data active = inhibition above about 50%
RAD52 anneal inh = inhibitors of human RAD52 DNA annealing; P43351; recombinant RAD52 DNA annealing, FRET fluorescence; inhibition, % at 18.7 µM; 0.46% of 360,000 active;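 active = every replicate showing at least 50% inhibition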
MLL AF4-AF9 inh = inhibitors of human MLL-AF4/AF9 interaction. AlphaScreen, biotin-AF4 peptide binding to FLAG-AF9. inhibition, % at 10 µM. 0.47% of 350,000 active;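 active = every replicate reaching a set inhibition limit, whatever the replicate mean, cut at about 25% in these data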;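 also: 0% = plate neutral control median and 100% = total signal loss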
Casp6 inh = blocks human caspase-6 cleavage activity | P55212 | purified caspase-6, Z-VEID-R110 cleavage fluorescence | inhibition, % at 12.5 µM | 0.53% of 350,000 active | AID 686996;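 active = mean inhibition across replicates at least about 35%, with every replicate also reaching that limit, limit read from the data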;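 also: 0% = median of neutral control wells and 100% = no fluorescence left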
Target sequence (P55212 24-179 limits assumed): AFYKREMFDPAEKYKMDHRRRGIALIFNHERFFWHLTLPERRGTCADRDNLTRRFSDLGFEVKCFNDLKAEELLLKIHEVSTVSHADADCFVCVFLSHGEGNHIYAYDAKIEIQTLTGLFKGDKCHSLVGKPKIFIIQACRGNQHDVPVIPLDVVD
Target sequence (P55212 194-293 limits assumed): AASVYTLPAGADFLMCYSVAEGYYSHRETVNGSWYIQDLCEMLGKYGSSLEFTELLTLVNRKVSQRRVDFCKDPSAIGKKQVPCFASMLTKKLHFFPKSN
miR-122 sensor = blocks miR-122 activity in Huh7 sensor cells; Huh7 miR-122 Renilla luciferase sensor, 48 h; neutral wells = 0, positive control = 100; activation (reporter increase), % at 12.5 µM; 0.3% of 340,000 active; AID 602342;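 active = mean replicate activation score at least 90 and every replicate individually at or above 90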;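 also: higher luciferase means less miR-122 activity so hits act as miR-122 inhibitors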
* hit, by the source's call; . = no result given; [ ] = remark or other dose. Compounds with a hit are over-represented: about 1.5% of the library has one in this group of screens.

SMILES	NSD2 inh	RAD52 anneal inh	MLL AF4-AF9 inh	Casp6 inh	miR-122 sensor
C[C@@H]1CN([C@@H](C)CO)C(=O)c2cc(NC(=O)c3ccncc3)ccc2O[C@@H](C)CCCCO[C@@H]1CN(C)Cc1ccncc1	.	-6	-3	1	1[16.7 µM]
CN1C(=O)c2cc(NC(=O)Cc3cccs3)ccc2OC[C@@H]2O[C@H](CC(=O)NCC3CCCCC3)CC[C@@H]21	.	-24	1	-1	154*[16.7 µM]
O=C(NCC(c1ccco1)N1CCc2ccccc2C1)c1ccc(Cl)cc1 (configuration not stated)	0	-49	-2	63*	.
C[C@H]1CN([C@@H](C)CO)C(=O)Cc2cc(NC(=O)Cn3cnnn3)ccc2O[C@@H]1CN(C)S(C)(=O)=O	.	.	.	.	19[16.7 µM]
Oc1ccc(COCc2ccccc2)c2cccnc12	-2	.	66*	.	-14
O=C(COC(=O)c1ccc([N+](=O)[O-])s1)Nc1ccc(Cl)cn1	11	-17	0	6	.
COc1cc2[nH]c(=S)nc(NCC3CCCO3)c2cc1OC (configuration not stated)	5	7	.	-1	-1
Cc1cccc(NC(=S)N(CCN2CCOCC2)Cc2cc3cc4c(cc3[nH]c2=O)OCO4)c1	1	2	1	2	.
O=C(O)CCCN1C(=O)/C(=C\c2ccccc2OCc2ccccc2)SC1=S	.	-19	1	20	1
COc1ccc2c3c([nH]c2c1)[C@H](CO)N(C(C)=O)CC31CCN(S(=O)(=O)c2cccs2)CC1	.	13	-1	.	.
COc1ccc(NC(=O)N(C)C[C@H]2OCCCC[C@@H](C)Oc3ccc(NC(=O)Nc4ccccc4)cc3C(=O)N([C@@H](C)CO)C[C@H]2C)cc1	.	-33	-3	0	1[16.7 µM]
O=C(Nc1ccc(Cl)cc1)N[C@H]1CC[C@@H](CCn2cc(-c3ccccc3F)nn2)O[C@H]1CO	.	-8	-1	2	.
O=S(=O)(c1ccc(NC(=S)N/N=C/c2ccc(O)c(O)c2)cc1)N1CCOCC1	19	-12	12	40*	-2
C[C@H]1CN([C@@H](C)CO)C(=O)c2cc(N(C)C)ccc2O[C@@H]1CN(C)S(C)(=O)=O	.	0	-1	-3	2[16.7 µM]
Cc1[nH]c2c(Cl)cccc2c(=O)c1CN1CCCCCC1	27	-3	2	-42	-6
CCC(=O)N1CC2(C1)[C@H](c1ccccc1)[C@@H](CO)N2Cc1cccc(Cl)c1	.	-8	3	1	.
Cc1cccc(-c2ccc3c(c2)[C@@H]2C[C@H]4[C@@H](CN2CC3)[C@H](C)ON4C)c1	.	18	.	-12	.
COc1ccc(N2CCN(CC(=O)c3ccccc3)CC2)cc1	3	-14	31*	-1	-17
C[C@H](CO)N1C[C@H](C)[C@H](CN(C)C(=O)Nc2ccc(C(F)(F)F)cc2)Oc2c(NS(=O)(=O)c3ccccc3)cccc2C1=O	.	19	0	-1	11[16.7 µM]
C[C@@H]1CCCCO[C@@H](CN(C)C(=O)c2ccncc2)[C@H](C)CN([C@H](C)CO)C(=O)c2cc(NS(=O)(=O)c3ccc(Cl)cc3)ccc2O1	.	9	-1	-1	0[16.7 µM]
CCOc1ccc(C(=O)Nc2cccc(C(=O)Nc3cc(C)ccn3)c2)cc1	-1	.	.	.	.
COc1cc(NS(=O)(=O)c2cc3c(cc2C)NC(=O)CO3)cc(OC)c1	.	-15	-3	2	101*
CC#CC[N+](C)(C)CCCCCCCC	4	-6	-2	-3	2
Cc1sc(NC(=O)CSc2n[nH]c(N)n2)c(C#N)c1C	1	-31	2	40*	-2
N#Cc1c(NC(=O)c2cccnc2)sc2c1CCC2	4	.	.	.	8
SMILES	NSD2 inh	RAD52 anneal inh	MLL AF4-AF9 inh	Casp6 inh	miR-122 sensor
Cc1noc(C)c1S(=O)(=O)Nc1ccc2c(c1)C(=O)N([C@@H](C)CO)C[C@@H](C)[C@H](CN(C)S(=O)(=O)c1ccc(F)cc1)OCCCC[C@@H](C)O2	.	-39	-2	-2	-8[16.7 µM]
COc1ccc(OC)c(NC(=O)Nc2nc(C(N)CCc3ccccc3)cs2)c1 (configuration not stated)	23	-21	28*	8	-5
COc1cccc(C(=O)Nc2ccc(C(=O)O)cc2)c1	-1	.	.	.	113*
C#CCOCCOCCOCCNc1nc(N2CCN(C(=O)[C@H](CC(N)=O)n3cc(C(N)[C@@H](C)CC)nn3)CC2)nc(N2CCN(C(=O)[C@H](CCCCN)n3cc([C@@H](N)CC(N)=O)nn3)CC2)n1 (some centres not stated)	.	24	10	-122	.
O=C(NC(=S)NNS(=O)(=O)c1ccccc1)c1ccccc1[N+](=O)[O-]	-5	-11	-5	52*	.
O=[N+]([O-])c1cc2c(cc1/C=N/NS(=O)(=O)c1ccc(Br)cc1)OCO2	15	2	-1	44*	3
NC(=S)N=Nc1c(O)cc(O)c2[nH]c(=O)ccc12	.	-52	5	93*	14
CN1c2ccc(-c3ccc(F)cc3)cc2[C@H]2[C@H](CCN2S(=O)(=O)c2cccc(F)c2)[C@H]1CO	.	2	17	3	144*[16.7 µM]
C[C@@H]1CCCCO[C@@H](CN(C)C)[C@@H](C)CN([C@H](C)CO)C(=O)c2cc(NC(=O)Nc3ccc(C(F)(F)F)cc3)ccc2O1	.	54*	2	-3	10[16.7 µM]
O=C(O)c1ccc(Cn2cc(/C=C\[N+](=O)[O-])c3ccccc32)o1	5	-39	5	38*	2
COc1ccc(OC)c2c1C(=O)C(Cl)=C(Cl)C2=O	-1	-10	-8	9	3
CCCNC(=O)C[C@H]1CC[C@H]2[C@@H](COc3ccc(NS(=O)(=O)c4ccccc4C)cc3C(=O)N2C)O1	.	-4	-1	0	-25[16.7 µM]
C#CCN1C(=O)S/C(=C\c2ccc(-c3ccc(C(=O)O)cc3C)o2)C1=O	12	-68	-3	58*	-1
CCOC(=O)c1ccc(S(=O)(=O)NC2CCCCCCC2)n1C	-1	.	.	.	128*
COc1ccccc1S(=O)(=O)N[C@@H]1CC[C@H](CC(=O)NCc2cc(F)cc(F)c2)O[C@@H]1CO	.	1	-4	1	.
CCCNC(=O)C[C@H]1C[C@H]2c3cc(N(C)C)ccc3O[C@H]2[C@@H](CO)O1	.	-64	0	1	.
CCCCn1c(NCc2ccncc2)nc2ccccc21	0	-19	-4	0	-3
Cc1ccc(S(=O)(=O)N(C)C[C@@H]2OCCCC[C@@H](C)Oc3ccc(NC(=O)Nc4cccc5ccccc45)cc3C(=O)N([C@@H](C)CO)C[C@@H]2C)cc1	.	7	2	1	14[16.7 µM]
OC[C@H]1[C@H](c2ccc(-c3ccccc3F)cc2)[C@H]2CN(Cc3cccnc3)CCCCN21	.	5	6	47*	1[16.7 µM]
COc1cccc(C(=O)N2C[C@H]3[C@@H](c4ccccc42)[C@@H](CO)N3C(=O)c2ccc(F)cc2)c1	.	-4	0	1	229*[16.7 µM]
O=C(/C=C/c1ccccc1)Nc1scc(-c2ccccc2)c1C(=O)O	0	-11	-1	-1	.
O=[N+]([O-])c1ccc(Cl)c(-c2ccc(/C=N/n3cnnc3)o2)c1	3	-30	-14	10	-1
C[C@@H]1CCCCO[C@H](CN(C)Cc2ccc(C(=O)O)cc2)[C@@H](C)CN([C@H](C)CO)C(=O)c2cc(N(C)C)ccc2O1	.	-5	2	0	-7
C[C@@H]1CN([C@@H](C)CO)C(=O)c2cccc(NS(=O)(=O)c3ccc(Cl)cc3)c2O[C@@H]1CN(C)Cc1ccc(C(=O)Nc2ccccc2N)cc1	.	13	2	1	129*[16.7 µM]
CN(C)CCCN1c2ccccc2Sc2ccc3ccccc3c21	4	21	30*	2	-4
